High-throughput results as filed in PubChem.
PAX8 inh HTS – PAX8 transcriptional activity inhibition | RMG-I TPO-luciferase reporter, SteadyGlo, 24 h | inhibition, % at 12.6 µM | actives 1.2% (n = 360,000);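 active means mean replicate inhibition at least 60% with every replicate also reaching 60%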;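 further: luciferase light reporting Pax8 driven TPO promoter activity; plate controls were median of neutral control wells for no effect and mitoxantrone controls for full effect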
HIF-2a block – inhibitors of HIF-2a; AID 624352; actives 0.72% (n = 360,000); 786-0 RCC cells HIF-2a reporter, luciferase luminescence, overnight; inhibition, % at 18.8 µM;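 active means inhibition of the luminescence signal of 40% or more relative to plate controls, in a single-dose primary screen at 18.75 µM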
EBV LMP1 NFkB – Epstein-Barr LMP1 NF-kappaB reporter inhibition; LMP1-induced NF-kappaB luciferase reporter cells, luminescence; inhibition, % at 12.5 µM; actives 0.69% (n = 350,000); AID 504558; in the data active means inhibition above about 41%;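 further: 0% = neutral control wells and 100% = reference inhibitor control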
Peg3 promoter – Peg3 promoter activity inhibition; HeLa PEG-Prom luciferase reporter, luminescence, overnight; inhibition, % at 20 µM; actives 1.7% (n = 360,000);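 active means inhibition of at least 50% at 20 µM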
Shn3 3UTR inh – reduces Shn3 3'UTR luciferase signal in osteoblasts. Clone20 osteoblast Shn3 3'UTR firefly luciferase, 24 h. inhibition, % at 12.5 µM. actives 0.52% (n = 360,000). AID 588674;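 active means mean inhibition of at least 75% with every replicate also reaching 75%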;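 further: 0% = median of neutral control wells and 100% = pilot-screen positive control compound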
MITF TRPM1 inh – inhibitors of MITF-driven TRPM1 promoter in melanoma cells; SK-MEL-5 TRPM1 promoter luciferase, 24 h; inhibition, % at 12.5 µM; actives 0.83% (n = 330,000); AID 488899;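 active means mean inhibition across replicates of 60% or more, whatever share of single replicates reaches that level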
Mdm2-MdmX confirm – confirmation of inhibitors of human Mdm2/MdmX interaction, set 2; shares compounds with HIF-2a block; SaOS-2 split-luciferase Mdm2/MdmX complementation, luminescence; inhibition, % at 8 µM; actives 99% (n = 740);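 active means mean inhibition of the luminescence signal across two replicates at or above 26 percent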
Target sequence (O15151 whole entry, looked up): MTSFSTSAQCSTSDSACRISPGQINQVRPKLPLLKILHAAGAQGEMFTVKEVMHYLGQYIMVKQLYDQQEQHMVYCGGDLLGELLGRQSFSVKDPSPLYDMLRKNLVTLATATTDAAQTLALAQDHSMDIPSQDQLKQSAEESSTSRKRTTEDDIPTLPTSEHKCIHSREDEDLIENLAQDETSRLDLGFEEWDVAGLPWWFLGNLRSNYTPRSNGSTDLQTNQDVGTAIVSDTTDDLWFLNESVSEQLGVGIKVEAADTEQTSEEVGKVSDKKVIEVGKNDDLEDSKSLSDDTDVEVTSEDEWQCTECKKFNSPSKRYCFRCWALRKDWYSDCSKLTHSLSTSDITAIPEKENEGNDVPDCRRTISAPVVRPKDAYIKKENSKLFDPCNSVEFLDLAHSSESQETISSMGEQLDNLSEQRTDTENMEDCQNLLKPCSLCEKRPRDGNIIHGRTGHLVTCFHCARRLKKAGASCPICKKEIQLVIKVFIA
Target sequence (Q00987 whole entry, looked up): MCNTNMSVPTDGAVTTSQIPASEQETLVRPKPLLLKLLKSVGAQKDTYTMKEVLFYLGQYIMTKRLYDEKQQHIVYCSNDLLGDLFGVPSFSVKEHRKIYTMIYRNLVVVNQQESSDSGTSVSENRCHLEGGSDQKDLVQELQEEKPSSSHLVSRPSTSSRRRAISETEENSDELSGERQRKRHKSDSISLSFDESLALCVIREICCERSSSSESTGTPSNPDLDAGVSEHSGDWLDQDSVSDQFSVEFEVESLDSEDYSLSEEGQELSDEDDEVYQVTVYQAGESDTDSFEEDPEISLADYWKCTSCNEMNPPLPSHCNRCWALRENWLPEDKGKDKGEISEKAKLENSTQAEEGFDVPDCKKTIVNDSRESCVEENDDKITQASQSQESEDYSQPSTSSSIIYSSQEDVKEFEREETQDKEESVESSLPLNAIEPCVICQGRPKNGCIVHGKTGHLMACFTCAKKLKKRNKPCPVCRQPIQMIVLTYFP
HIF-2a inh conf – confirmation of HIF-2a inhibitors; inhibition, % at 18.8 µM; shares compounds with HIF-2a block; AID 651580; 786-0 RCC cells, HIF-2a luciferase reporter luminescence, overnight; actives 56% (n = 1,800);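 active means mean inhibition across four replicates of at least 40 percent at the single tested concentration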
HIF-1a cs – counter-screen for HIF-2a inhibitors: HIF-1a inhibition in MiaPaCa-2 cells; shares compounds with HIF-2a block; MiaPaCa-2 HIF-1a luciferase reporter, desferoxamine, overnight; inhibition, % at 18.8 µM; actives 72% (n = 1,800); AID 651589;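 active means mean inhibition of the reporter signal across four replicates at the single tested dose of 50% or more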
Numbers without * were called inactive; nt = not tested or not shown; ! = not confirmed by another sample. Sampled rows, rich in hits. Any-hit rate of the full collection: about 2.8%.

SMILES	PAX8 inh HTS	HIF-2a block	EBV LMP1 NFkB	Peg3 promoter	Shn3 3UTR inh	MITF TRPM1 inh	HIF-2a inh conf	HIF-1a cs	others
CCc1ccc(-c2nc(CS(=O)CC(=O)NCc3ccccc3)c(C)o2)cc1 (stereo not given)	11	50*	16	53*	16	32	45*	55*
CNC[C@@H]1OCCCC[C@@H](C)Oc2ccc(NC(=O)Nc3ccc(C(F)(F)F)cc3)cc2C(=O)N([C@@H](C)CO)C[C@H]1C	15	nt	nt	nt	nt	nt	nt	nt
Cc1ccc(S(=O)(=O)Nc2cccc3c2O[C@H](CN(C)S(=O)(=O)c2ccc(F)cc2)[C@@H](C)CN([C@H](C)CO)C3=O)cc1	0	nt	nt	nt	nt	nt	nt	nt
CCN1CCN(Cc2ccc(NC(=O)c3ccc(C)c(NC(=O)c4c[nH]c5cc(C(F)(F)F)ccc5c4=O)c3)cc2C(F)(F)F)CC1	80*	67*!	63*!	103*	99*!	103*	11	101*	Mdm2-MdmX confirm=102*
COc1cc2c(cc1OC)C(c1cc(Br)ccc1F)N(C(=O)CCl)CC2 (stereo not given)	-18	90*	-10	102*	98*	98*	97*	103*	Mdm2-MdmX confirm=103*
O=C(c1ccccc1)N1CCSc2sccc2C1=O	54	65*	72*	27	27	50	71*	-16
C#CCN(C[C@@H]1[C@@H](OC(=O)NCc2ccco2)[C@@H](OC(=O)NCc2ccco2)Cn2c(=O)n(CCCCCC)c(=O)n21)S(=O)(=O)c1ccc(C)cc1	34	-1	-30	-10	27	nt	nt	nt
C[C@@H]1CCCCO[C@@H](CN(C)C(=O)C2CCCCC2)[C@@H](C)CN([C@H](C)CO)C(=O)c2cc(NC(=O)Nc3ccc(F)cc3)ccc2O1	2	nt	nt	nt	nt	nt	nt	nt
O=C(C[C@@H]1CC[C@H]2[C@@H](COC[C@H](O)CN2Cc2cccc(C(F)(F)F)c2)O1)NCc1ccc(F)cc1	29	nt	nt	nt	nt	nt	nt	nt
CN(C)CC(=O)N[C@H]1C[C@@H]2O[C@H](CO)CC[C@@H]2O[C@@H]1CCc1ccc(C2=CCCCC2)cc1	13	nt	nt	nt	nt	nt	nt	nt
CC#CC[N+](C)(C)CCCCCCCCCCCC	83*	52*	25	59*	77	65*	39	72*
CO[C@@H]1CN(C)C(=O)c2cc(NS(=O)(=O)c3ccccc3)ccc2OC[C@H](C)N(Cc2nccs2)C[C@H]1C	22	nt	nt	nt	nt	nt	nt	nt
O=C(COC(=O)CCCOc1ccc(Cl)cc1Cl)NCc1ccc(F)cc1	-3	52*	-11	7	29	4	46*	41
CCCC#Cc1ccc2c(c1)[C@@H]1[C@@H](CCN1S(=O)(=O)c1ccc(F)cc1)[C@@H](CO)N2C	9	nt	nt	nt	nt	nt	nt	nt
CCCCCCCCCCCCCCCC[N+](C)(C)CC	107*	59*	2	102*	93*	39	46*	98*
O=C(NC12CC3CC(CC(C3)C1)C2)c1ccc([N+](=O)[O-])o1	98*	65*	-2	84*	-2	63*	11	96*
O=C(CSc1nnc(-c2cccs2)o1)c1cccs1	nt	-243	-25	-305	-43	-72	nt	nt
O=C(C[C@@H]1C=C[C@H](NC(=O)c2cccc(F)c2)[C@@H](CO)O1)NCCN1CCCC1	-1	nt	nt	nt	nt	nt	nt	nt
CCOc1cc(CNCCc2ccc(S(N)(=O)=O)cc2)ccc1OCc1ccc(Cl)cc1	nt	86*	-65	108*	91*	92*	3	102*
O=C(CCn1c(=O)oc2cc(Cl)ccc21)Nc1ccc(O)cc1	1	3	4	6	1	-13	nt	nt
C[C@@H]1[C@@H](Sc2ccccc2)CC(=O)O[C@@H]1c1ccc(-c2ccccc2)cc1	24	98*	2	97*	-24	11	6	101*	Mdm2-MdmX confirm=103*
CCS(=O)(=O)c1ncc(Cl)c(C(=O)Nc2ccc(S(=O)(=O)N3CCCC(C)C3)cc2)n1 (stereo not given)	102*	89*	21	105*	98*	104*	98*	106*	Mdm2-MdmX confirm=103*
COc1ccc(C2C(O)C(c3c[nH]c4ccccc34)=NN2C(=O)CCl)cc1 (stereo not given)	117*	93*	-19	117*	96*	98*	88*	106*
O=C1C=CC(=O)N1c1cccc(-c2ccccc2)c1	49	76*	23	109*	61	-10	68*	40
CN(C)CCCN(C(=O)c1cc(Cl)sc1Cl)c1nc2cc3c(cc2s1)OCO3	3	-26	-13	-37	-15	11	nt	nt
SMILES	PAX8 inh HTS	HIF-2a block	EBV LMP1 NFkB	Peg3 promoter	Shn3 3UTR inh	MITF TRPM1 inh	HIF-2a inh conf	HIF-1a cs	others
CO[C@@H]1CN(C)C(=O)c2ccc(NC(=O)Nc3ccccc3F)cc2OC[C@@H](C)N(C(C)=O)C[C@@H]1C	-5	nt	nt	nt	nt	nt	nt	nt
COc1cc(CNC(=O)Nc2nc(C(N)CCc3ccccc3)cs2)cc(OC)c1OC (stereo not given)	5	2	nt	40	-13	nt	nt	nt
C[C@H](CO)N1C[C@H](C)[C@H](CN(C)C)Oc2ccc(NS(C)(=O)=O)cc2CC1=O	-7	nt	nt	nt	nt	nt	nt	nt
C[C@@H]1CN([C@@H](C)CO)S(=O)(=O)c2ccc(C#CC3(O)CCCC3)cc2O[C@H]1CN(C)C(=O)Cc1cccnc1	7	nt	nt	nt	nt	nt	nt	nt
CC(=O)N1[C@@H]2Cn3c(ccc(-c4ccccc4)c3=O)[C@H]1[C@@H](C(=O)N1CCCCC1)[C@@H]2CO	-8	nt	nt	nt	nt	nt	nt	nt
CC1CCc2c(sc3nc(C(C)(C)C)nc(N4CCN(C(=O)CCl)CC4)c23)C1 (stereo not given)	22	43*	-16	56*	24	17	33	106*
Cc1nc2ccccn2c1C(=O)/C=C/c1cccc([N+](=O)[O-])c1	8	75*	32	102*	-40	71*	2	33
COc1ccc(C(=O)Nc2ccc3c(c2)OC[C@H](C)N(C)C[C@H](C)[C@H](OC)CN(C)C3=O)cc1	-1	nt	nt	nt	nt	nt	nt	nt
Cc1cccc(Nc2nc(N)nc(CCl)n2)c1C	125*	-14	nt	58*	-11	nt	nt	nt	Mdm2-MdmX confirm=103*
O=S(=O)(NCC[C@@H]1CC[C@@H](NS(=O)(=O)c2ccccc2Cl)[C@H](CO)O1)c1ccc(Cl)cc1	10	nt	nt	nt	nt	nt	nt	nt
COc1ccc(N(C(=O)c2cnccn2)C(C(=O)NC2CCCCC2)c2ccc(Cl)cc2)cc1 (stereo not given)	nt	8	4	21	-17	-4	nt	nt
